Data as given in PubChem BioAssay (NCI).
This is part of a sample that, as a whole, favours compounds with a hit. Of some 83,000 tested, about 20% had one in any assay.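 Negative percent growth values reflect cell death: -40 means 40% of the cells present at the start died, and -100 means all died.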 The source made the active and inactive calls.

system: SK-MEL-28 melanoma; experiment: NCI-60 one-dose screen, 48 h (100 = growth as untreated, 0 = no growth, -100 = all killed); conditions: 10 µM unless noted
Method: Growth inhibition of the SK-MEL-28 human tumor cell line is measured as a screen for anti-cancer activity. Cells are grown in 96 well plates and exposed to the test compound for 48 hours. Compounds are tested at a single concentration, which is 10^-5 M for most compounds. The reported endpoint is percent growth (GI% or GIPRCNT), where numbers from 0 - 100% represent growth inhibition, and numbers from -100% - 0 represent cell death. For example, a value of 40 represents 60% growth inhibition. A value of 0 means no net growth occurred over the course of the experiment. A value of -40 indicates 40% of cells at the beginning of the experiment died by the end of the experiment. A value of -100 means all cells are dead at the end of the experiment.
NCI-60 Human Tumor Cell Lines Screen was performed using the standard one-dose NCI protocol, which is described in more detail at https://dtp.cancer.gov/discovery_development/nci-60/default.htm.
Compounds with GIPRCNT values below 10 were considered active. Activity score was based on GIPRCNT using the following formula: […]
Score is 0 for GIPRCNT values of 100 or above, 50 for GIPRCNT values of 0, and 100 for GIPRCNT values of -100.

SMILES | growth
Cc1nc2ccccc2c(/C=C/c2ccc(C(F)(F)F)cc2)c1C(=O)/C=C/c1ccccc1 | -52.2% (active)
COc1ccc(/C=C/C(=O)c2cc3c(N)c(C(=O)Nc4ccccc4C)sc3nc2C)cc1 | 51.3% (inactive)
O=C1/C=C/[C@@H](O)[C@@H]2C[C@@H](O)C[C@H]2/C=C/CCC[C@H](CCOCc2ccccc2)O1 | -2.95% (active)
CC(C)=CC(=O)N[C@@H]1CC2CCC3C(CC[C@@]4(C)C3CC[C@@H]4C(C)N(C)C)[C@@]2(C)C[C@@H]1O (stereo not given in full) | -28% (active)
Cc1ccc(C)c(-n2c(-c3ccc(Br)cc3)csc2=NC(=O)c2ccccc2F)c1 | 96.6% (inactive)
COc1ccc(C2=Nc3c/c(=C\c4c(O)[nH]c5cc(Cl)ccc45)ccc3=N2)cc1 | 47% (inactive)
O=C(CBr)CN1C(=O)c2ccccc2C1=O | 101% (inactive)
Cc1cc(C)cc(Nc2ccc([N+](=O)[O-])c(NCCN3CCOCC3)n2)c1 | 60.9% (inactive)
COc1cccc(/C=C2\COc3ccc(O)cc3C2=O)c1 | 108% (inactive)
COc1ccc(C2C3=C(COC3=O)N(CCO)c3cc4c(cc32)OCCO4)cc1OC (stereo not given) | 48.7% (inactive)
COc1cc(-c2nc3ccc(C)cc3[nH]2)ccc1OCC(=O)N=Nc1c(O)[nH]c2ccc(Cl)cc12 | 3.39% (active)
CCCCSCC(=O)c1ccccc1 | 108% (inactive)
CN1CCN(Cc2cc(NC(=O)c3cccc(C#Cc4cccc5[nH]nc(N)c45)c3)cc(C(F)(F)F)c2)CC1 | -60.5% (active)
Cc1cccc(-n2c(C)nc3ccc(N4CCCNC4=O)cc3c2=O)c1 | 112% (inactive)
CN1CCN(C(=O)c2cc(-c3ccc4ncnc(N5CCc6cc(F)c(Cl)cc65)c4c3)cnc2N)CC1 | -0.0571% (active)
CCCCC(=O)Nc1ncc(Cc2ccccc2Cl)s1 | 57.7% (inactive)
CC(/C=C1\SC(=S)N(CC(=O)NC(Cc2c[nH]c3ccccc23)C(=O)O)C1=O)=C\c1ccccc1 (stereo not given) | 105% (inactive)
CCN(CC)CCOc1nc2c3ccc(Cl)cc3nn2c2ccccc12 | 44.8% (inactive)
C=C1C(=O)O[C@H]2[C@H]1CC/C(COC(=O)c1cc3cc(F)ccc3[nH]1)=C\CC[C@@]1(C)O[C@@H]21 | -77.4% (active)
Cc1ccccc1OCC(O)COc1ccccc1C | 101% (inactive)

SMILES | growth
O=C(Nc1ncc(Cc2ccccc2Cl)s1)c1cccs1 | 85.2% (inactive)
COC(=O)c1c2c(n3ccc(C)cc13)C(=O)c1ccccc1C2=O | 99.4% (inactive)
CC(=O)Nc1c(Cl)cc(Cl)c2c1Cc1cc([N+](=O)[O-])ccc1-2 | 100% (inactive)
C/C(C=O)=C\c1ccc2c(c1)OCO2 | 124% (inactive)
COc1cc(C2Cc3ncccc3-c3[nH]c(=O)c4cccnc4c32)cc(OC)c1OC (stereo not given) | 66.4% (inactive)
CCCCN1C(=O)/C(=c2\sc3n(c2=O)NC2C(N=3)N(CC)C(=O)N2CC)c2ccccc21 (stereo not given) | 65.6% (inactive)
N=c1sc(Cc2cc(Cl)ccc2Cl)cn1CC(=O)c1ccccc1 | 58.5% (inactive)
CN1C(=O)N(C)C2C1NC(=S)N2/N=C/C=C/c1ccccc1[N+](=O)[O-] (stereo not given) | 56.7% (inactive)
O=C(Cn1nnc2ccccc21)N/N=C/c1ccccc1F | 108% (inactive)
CC(=O)N/C(=C1/OC(C(O)C(O)C(O)CO)CN1C)[P+](c1ccccc1)(c1ccccc1)c1ccccc1 (stereo not given) | 106% (inactive)
CCN(CC)c1ccc(N2C(=O)/C(=C/c3cccs3)SC2=S)cc1 | 97.6% (inactive)
CNC(=O)c1c(NC(=O)c2ccc(C(C)(C)C)cc2)sc2c(CN(C)C)c(O)ccc12 | -89.1% (active)
CN1CCCc2cc(/C=C3/SC(=S)N(CCc4ccc(O)cc4)C3=O)ccc21 | 88.5% (inactive)
N#Cc1c(N2CCOCC2)nc(=S)[nH]c1-c1ccccc1 | 79.6% (inactive)
COc1ccc(/C=C/C(=O)c2ccc(NC(=O)CSc3nnc(-c4cc(-c5ccccc5)nc5ccccc45)n3-c3ccccc3)cc2)cc1 | 98.4% (inactive)
COC(=O)c1c2c(c(C)[n+]([O-])c1C)C(=O)C=CC2=O | -82.9% (active)
O=C(CCl)Nc1ccc2c(Nc3cc(O)ccc3Cl)ncnc2c1 | -66.4% (active)
CC(C)CCC[C@@H](C)C1CCC2C3CCC4=C/C(=N/OCCN(C)C)CC[C@]4(C)C3CC[C@@]21C (stereo not given in full) | 101% (inactive)
COc1cc(-c2cc(-c3ccc(Nc4ncnc5cc(Cl)ccc45)cc3)nc(N3CCN(C)CC3)n2)cc(OC)c1OC | 86.6% (inactive)
COc1ccc(Cc2cnc(NC(=O)c3sc4ccccc4c3Cl)s2)cc1 | 62.1% (inactive)
